# Shown are actives, neighbours in structure and some others; about 3.2% of the full set was active somewhere.
# LMP1 NFkB inh: Epstein-Barr LMP1 NF-kappaB reporter inhibition. AID 504558. inhibition, % at 12.5 µM. actives 0.69% (n = 350,000). LMP1-induced NF-kappaB luciferase reporter cells, luminescence; in the data active means inhibition above about 41%; inconclusive means no clear call, values can overlap the other calls;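 further: 0% = neutral control wells and 100% = reference inhibitor control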
# TROY signal inh: blocks TROY-dependent signaling in reporter cells; inhibition, % at 10 µM; AID 1347056; actives 0.98% (n = 360,000); Q293 LMP1-TROYcd NF-kB luciferase reporter, 4 h;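 active means compounds whose plate-normalised and pattern-corrected inhibition of the luciferase reporter signal at the single screening dose is 50% or more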
# TWEAK-Fn14 inh: inhibitors of TWEAK-Fn14 interaction signaling. AID 1159606. TWEAK-stimulated Fn14 reporter cells, luciferase luminescence, 8 h. inhibition, % at 10 µM. actives 2% (n = 360,000); in the data active means inhibition above about 50%
# LGR2 antag: Drosophila LGR2 receptor signaling inhibition; HEK293 LGR2, CRE-luciferase, bursicon-stimulated, 4 h; inhibition, % at 9.99 µM; actives 0.35% (n = 380,000); AID 720647;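 active means drop in luminescence signal, shown as inhibition above about 50% in the replicate tests, limit read from the data, passing the limit was not always enough; inconclusive means probably only some replicates passing the limit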;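 further: agonist challenge used bursicon conditioned medium at about half maximal strength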
# EWS-Fli inh: inhibitors of EWS/Fli oncoprotein transcriptional activity; A673 NR0B1-luciferase reporter, viability-normalised; inhibition, % at 12.6 µM; actives 0.67% (n = 350,000); AID 651661;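 active means mean inhibition of at least 50% after viability correction, with every replicate also passing that limit; inconclusive means mean reaches 50% but only one of two replicates passes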;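 further: firefly luciferase signal divided by Alamar Blue viability fluorescence both relative to DMSO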
# PAX8 inh HTS: inhibitors of PAX8 transcriptional activity in RMG-I cells; RMG-I TPO-luciferase reporter, SteadyGlo, 24 h; inhibition, % at 12.6 µM; actives 1.2% (n = 360,000); AID 652154;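 active means mean replicate inhibition at least 60% with every replicate also reaching 60%; inconclusive means only one of the two criteria is met; inactive means mean below 60% and not all replicates reaching 60%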;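 further: luciferase light reporting Pax8 driven TPO promoter activity; plate controls were median of neutral control wells for no effect and mitoxantrone controls for full effect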
# * = called active by the depositor; ? = inconclusive; / = not tested or not shown; ! = not confirmed by another sample.
SMILES,LMP1 NFkB inh,TROY signal inh,TWEAK-Fn14 inh,LGR2 antag,EWS-Fli inh,PAX8 inh HTS
CC(C)NC(=O)N(C)C[C@H]1Oc2ccc(NC(=O)Nc3ccc(C(F)(F)F)cc3)cc2CC(=O)N([C@@H](C)CO)C[C@H]1C,/,/,/,-1,63*,52
CN(CC(=O)Nc1ccccc1Cl)C(=O)COC(=O)c1nc(Cl)c(Cl)c(Cl)c1Cl,-12,54*,86*,-16,23,-6
C[C@@H]1CN([C@H](C)CO)C(=O)c2cc(NC(=O)Nc3ccc(C(F)(F)F)cc3)ccc2O[C@@H](C)CCCCO[C@@H]1CN(C)Cc1ccncc1,/,/,/,-2,-90,93*
C[C@@H]1CN([C@@H](C)CO)C(=O)Cc2cc(NC(=O)Nc3ccc(F)cc3)ccc2O[C@H]1CN(C)Cc1ccc(C(F)(F)F)cc1,/,/,/,24,54*,/
Cc1noc(C)c1NC(=O)Nc1ccc2c(c1)C(=O)N([C@@H](C)CO)C[C@H](C)[C@@H](CN(C)C(=O)Nc1ccc(C(F)(F)F)cc1)OCCCC[C@H](C)O2,/,/,/,-13,4,-8
CCN1/C(=C/c2ccc3cc(C)ccc3[n+]2CC)Sc2ccccc21,-6,65*,72*,27,48,93*
Cc1ccc(C(C)C)c(OCCNC(=O)c2cncc(Br)c2)c1,4,6,-9,/,/,/
CCCC#Cc1ccc([C@H]2[C@H]3CN(C(=O)c4ccccc4)CC(=O)N3[C@H]2CO)cc1,/,/,/,0,/,/
CN(C)c1ccc(/C=C/C(=O)c2ccccc2O)cc1,-28,50*,58*,-2,-13,-128
C[C@H](CO)N1C[C@H](C)[C@@H](CN(C)Cc2ccc3c(c2)OCO3)OCCCC[C@H](C)Oc2ccc(NC(=O)NC3CCCCC3)cc2C1=O,/,/,/,5,3,1
COc1ccc(NC(=O)C2CCCN2S(=O)(=O)c2cccc3nsnc23)c(OC)c1 (stereo not drawn),3,3,70*,/,/,/
C[C@H](CO)N1C[C@H](C)[C@@H](CN(C)Cc2ccc(Cl)c(Cl)c2)Oc2ccc(NC(=O)NC3CCCCC3)cc2CC1=O,/,/,/,16,14,4
COc1ccc(CN(C)C[C@H]2OCCCC[C@@H](C)Oc3ccc(NC(=O)Nc4ccc(F)cc4)cc3C(=O)N([C@@H](C)CO)C[C@@H]2C)cc1,/,/,/,/,-12,85*
O=C(Nc1cccc(F)c1)N1CCCCN2[C@H](C1)[C@H](c1ccc(C#Cc3ccccc3)cc1)[C@@H]2CO,/,/,/,0,7,3
C[C@@H]1CN([C@@H](C)CO)S(=O)(=O)c2ccc(C#Cc3ccccc3)cc2O[C@@H]1CN(C)C(=O)Nc1ccc2c(c1)OCO2,/,/,/,9,7,40
CN(C)CC(C)(C)CNS(=O)(=O)c1ccc(Cl)c(Cl)c1,0,52*!,1,-2,1,16
CCOCCc1nnc(NC(=O)CCS(=O)(=O)c2ccccc2)s1,9,-5,-15,9,-28,65*
N/C(=N\OC(=O)/C=C/c1ccc(Br)cc1)c1ccccn1,2,52*,66*,?,/,-33
NC(=O)COC(=O)c1c2c(nc3ccccc13)CCCCC2,-1,55*,5,-9,8,22
CCOC(=O)c1c(-c2ccccc2Cl)csc1NC(=O)CSc1nc(C)cc(=O)[nH]1,2,59*,12,23,-8,17
Cn1cnc([N+](=O)[O-])c1S(=O)(=O)Oc1ccccc1,-12,45,27,17,26,90*
O=C(NC(=S)N1CCN(Cc2ccc3c(c2)OCO3)CC1)c1ccc(Cl)cc1,1,-14,-8,10,3,7
C[C@@H]1CN([C@H](C)CO)C(=O)c2cc(NC(=O)C3CCCCC3)ccc2O[C@@H](C)CCCCO[C@@H]1CN(C)C(=O)Nc1ccccc1,/,/,/,-4,-6,-11
COc1cc2c(c(OC)c1OC)-c1ccc(SC)c(=O)cc1C(NC(=O)c1ccccc1)CC2 (stereo not drawn),-8,9,-26,-5,30,67*
CC(=O)Nc1ccc(Nc2cc(C)nc3c(-c4ccccc4)cnn23)cc1,12,15,68*,-24,/,-1
SMILES,LMP1 NFkB inh,TROY signal inh,TWEAK-Fn14 inh,LGR2 antag,EWS-Fli inh,PAX8 inh HTS
O=C(/C=C/c1ccco1)Nc1scc(-c2ccccc2)c1C(=O)O,38,15,67*,17,-87,-33
CCOc1ccc(N(CC(=O)NC2CC3CCC2C3)S(=O)(=O)c2ccccc2)cc1 (stereo not drawn),18,-3,56*,15,9,12
O=C(CSc1ncnc2[nH]ncc12)Nc1nc(-c2ccc(F)c(F)c2)cs1,6,39,78*,?,-2,17
O=C(COc1ccc2ccccc2c1)Nc1cccc(C(=O)Nc2ccccc2C(=O)O)c1,-5,15,-1,-9,/,-5
C[C@@H]1CN([C@@H](C)CO)C(=O)Cc2cc(NC(=O)CCN3CCOCC3)ccc2O[C@@H]1CN(C)Cc1ccncc1,/,/,/,-6,/,-13
COc1cc(/C=C2/SC(=O)NC2=O)ccc1OCc1ccccc1,5,-67,-21,-28,-5,-5
Cc1ccccc1NC(=O)Nc1ccc2c(c1)C(=O)N(C)[C@@H]1CC[C@H](CC(=O)O)O[C@H]1CO2,/,/,/,-2,-3,2
O=C(Nc1nncs1)C1COc2ccccc2O1 (stereo not drawn),-11,-10,-3,/,/,/
C=CCc1cccc(/C=N/NC(=O)CNc2ccccc2OC)c1O,16,30,13,4,10,2
CC1Cc2cc(-c3csc(NC(=O)Cc4ccccc4)n3)ccc2N1S(C)(=O)=O (stereo not drawn),7,60*,92*,32,-28,/
CC(Oc1cccc(Cl)c1)C(=O)Nc1nc(-c2ccccn2)cs1 (stereo not drawn),5,6,-7,8,35,71*
C[C@@H]1CN([C@H](C)CO)C(=O)Cc2cc(NC(=O)Nc3ccc(C(F)(F)F)cc3)ccc2O[C@H]1CN(C)C(=O)Nc1ccc(C(F)(F)F)cc1,/,/,/,-5,-4,20
CC(=O)N1[C@@H]2c3ccc(-c4ccncc4)c(=O)n3C[C@@H]2[C@@H](CO)[C@@H]1C(=O)NC1Cc2ccccc2C1,/,/,/,3,3,/
N/C(=N\NC(=O)Nc1ccc(Cl)cc1)c1ccccn1,-9,64*,31,-64,-54,-80
Cc1cccc(/C(N)=N/OC(=O)c2ccc(Cl)cc2Cl)c1,-10,63*,79*,?,16,-90
O=C(Nc1ccc2c(c1)OCO2)C1CC(=O)N(c2ccc3c(c2)OCCO3)C1 (stereo not drawn),0,3,30,8,4,-6
CC1(C(=O)OCC(=O)Nc2nc(-c3ccc(F)c(F)c3)cs2)CC1(Cl)Cl (stereo not drawn),-3,82*,72*,19,-20,-32
CO[C@H](CN(C)C(=O)c1ccc2c(c1)OCO2)[C@@H](C)CN([C@@H](C)CO)S(=O)(=O)c1ccc(C)cc1,/,/,/,-15,-4,/
NNC(=O)c1cc2ccccc2cc1O,51*,21,91*,34,/,3
CCCCNC(=S)N/N=C1\C(=O)c2cccc3cccc1c23,15,7,-12,/,/,/
CCCCn1c(N)c(S(=O)(=O)c2ccc(C)cc2)c2nc3ccccc3nc21,-6,65*,52*,2,7,25
COc1ccc(S(=O)(=O)N[C@@H]2CC[C@H](CCNC(=O)Cc3ccccn3)O[C@@H]2CO)cc1,/,/,/,5,-3,3
COc1cccc(S(=O)(=O)N[C@@H]2CC[C@@H](CC(=O)NC3CCC3)O[C@@H]2CO)c1,/,/,/,-15,0,-4

# Screens as filed in PubChem.
